Screening data from PubChem BioAssay.
Most compounds without a hit are left out; they make up all but 3.5% or so of the library.
mHTT-CaM PPI inh: mutant huntingtin-calmodulin interaction inhibitors – biochemical, AlphaScreen, primary screen | AID 1671202, 2021 | inhibition, % at 15 µM | 190,000 compounds, 3.6% hits | AlphaScreen His-mHTT/GST-CaM binding, luminescence
Pf apPOL block: Pf-apPOL inhibitors, biochemical, fluorescence | Plasmodium falciparum apicoplast DNA polymerase (apPOL) | inhibition, % at 10 µM | Recombinant Pf-apPOL, molecular beacon fluorescence, 1.5 h | 210,000 compounds, 0.25% hits
Large screens that a line does not name were inactive. Rule as the data show it: active = inhibition above about 50%; inactive = the rest.

Cc1nc(C2CCCN(Cc3cccc4[nH]ccc34)C2)n[nH]1 (stereo unspecified)	none
CC(=O)Nc1cc(C(=O)NCc2ccccc2C)c2ccc(C)nc2c1	mHTT-CaM PPI inh 73
c1ccc(CN2CCN(Cc3ccccn3)CC2)nc1	none
CC(=O)N(Cc1nn(C)c2c1CN(C(=O)Nc1ccc(C)c(C)c1)CC2)c1ccccc1	none
Nc1c(Oc2ccccc2)c(Oc2ccccc2)c(N)c2c1C(=O)c1ccccc1C2=O	mHTT-CaM PPI inh 97
CC(CC(=O)Nc1nc2c(s1)CCCC2)c1ccccc1 (stereo unspecified)	none
c1ccc(CNCCN2CCNCC2)nc1	mHTT-CaM PPI inh 100
O=C(Cn1cnc([N+](=O)[O-])c1)Nc1cc(Oc2cccnc2)cc([N+](=O)[O-])c1	none
Cc1cccc(-c2nc(C3CCN(S(=O)(=O)c4ccccc4F)CC3)no2)c1	none
O=C(Nc1ccccc1[N+](=O)[O-])c1ccc(Cl)c(S(=O)(=O)NCc2ccccc2)c1	none
COc1ccc(C2=NN(C(=O)CCCC(=O)O)C(c3ccccc3OC)C2)cc1OC (stereo unspecified)	none
CCOc1ccc(C(=O)N2CC(C(=O)NC)C3(CCCC3)C2)cc1 (stereo unspecified)	none
CC(Oc1cccc(Cl)c1)C(=O)N1CCCN(Cc2noc(-c3ccccc3)n2)CC1 (stereo unspecified)	none
CC1CCN(C(=O)C2CCN(c3cnn(C)c(=O)c3)CC2)CC1	none
O=S(=O)(c1ccc(-c2csc(=Nc3ccc(Cl)cc3)n2CCCO)cc1)N1CCCC1	mHTT-CaM PPI inh 55.0
Cc1ccc(C)n1-c1ccc2ncccc2c1	mHTT-CaM PPI inh 67
Cc1ccc(CNC(=O)N2CCC(n3c(-c4ccoc4)nc4cccnc43)C2)cc1 (stereo unspecified)	mHTT-CaM PPI inh 64
O=C(Nc1ccc2c(c1)OCO2)c1ccc(Br)cc1	none
Clc1ccc(C2=NN3C(C2)c2ccccc2OC3c2ccco2)cc1 (stereo unspecified)	mHTT-CaM PPI inh 87.0
O=C1Nc2ccc(Cl)cc2/C1=C/c1ccc(Cl)cc1	none
COc1cccc(NC(=O)c2ccc(-c3cccc([N+](=O)[O-])c3)o2)c1	none
O=C(CN1C(=O)C(=O)c2ccccc21)c1ccc(Cl)cc1	none
Cc1c(Cl)cccc1S(=O)(=O)NCCC1CCN(C(=O)c2ccccc2)CC1	mHTT-CaM PPI inh 53
COc1cc(CNc2ccc(F)c(Cl)c2)c([N+](=O)[O-])cc1OC	mHTT-CaM PPI inh 62
Cc1cccc(N2CCN(C(=O)c3cn4c(n3)COCC4)CC2)c1C	none
O=C(c1ccc(Cl)cc1)N1CCCC2(CC(c3ccc(Cl)cc3)=CO2)C1 (stereo unspecified)	none
CCc1nnc(NC(=O)CSc2nnc(-c3ccco3)c(-c3ccco3)n2)s1	mHTT-CaM PPI inh 65
COc1ccc(NC(=O)c2cc3c(n2C)CCN(Cc2ccc(F)cc2)C3)cc1	mHTT-CaM PPI inh 99
Cc1cc(C)n(-c2cc(N3CCCC(C(=O)N4CCN(S(C)(=O)=O)CC4)C3)ncn2)n1 (stereo unspecified)	none
CN(C)c1ccc(/C=C/c2cc(/C=C/c3ccc(N(C)C)cc3)[n+]3nn(C)nc3n2)cc1	mHTT-CaM PPI inh 100
O=[N+]([O-])c1ccc(S(=O)(=O)C(F)(F)F)cc1	none
CCCn1cnc2c(-c3cc(C)ccc3C)csc2c1=O	none
O=C(NC1CC1)c1ccc(OCC2CCCN2C(=O)Cc2cccc(F)c2)cc1 (stereo unspecified)	none
Cc1ccsc1C(=O)N1CCc2c(c(-c3nc(C4CC4)no3)nn2C)C1	none
COc1ccc(OC)c(C2C(C#N)=C(N)Oc3n[nH]c(-c4cccs4)c32)c1 (stereo unspecified)	none
COCCN1C(=O)C(=O)C(=C(O)c2ccc(OC)c(C)c2)C1c1ccc(OCC(N)=O)cc1 (stereo unspecified)	none
Nc1cc(N)nc(SCC(=O)NCc2ccccc2)n1	none
CC(=O)n1c2c(c3ccccc31)OC(N)=C(C#N)C2c1ccc(F)cc1 (stereo unspecified)	none
O=C1/C(=C/c2ccsc2)CS/C1=C\c1ccsc1	mHTT-CaM PPI inh 63
O=C(CCCN1C(=O)c2ccccc2C1=O)Nc1cccc(C(F)(F)F)c1	none
O=C(c1nnn(-c2ccccc2F)c1-c1ccccn1)N1CC=C(c2ccccc2)CC1	mHTT-CaM PPI inh 84.0
O=C(Nc1cc(-c2ccco2)nn1-c1cc(C(F)(F)F)cc(C(F)(F)F)c1)C1CCC1	Pf apPOL block 90.8 (no result: mHTT-CaM PPI inh)
COc1ccccc1C(NC(=O)C1CCCCC1)c1ccc2cccnc2c1O (stereo unspecified)	mHTT-CaM PPI inh 100
O=C1C(=O)N(Cc2cccc(Cl)c2)c2ccccc21	mHTT-CaM PPI inh 93
O=C(Nc1ccc(Br)cc1)c1cc(-c2cccc(Cl)c2)on1	none
